The text below walks through data of PubChem BioAssay (NCI).

The nature of experiment [1]: NCI Yeast Anticancer Drug Screen. Data for the rad50 strain (AID 155).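 Also: 0% = growth of vehicle-only cultures of the same strain.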 The note with it: S. cerevisiae rad50 strain growth inhibition; at 50.0 µM; stronger effect = higher value. The method, boiled down: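 A DNA repair-deficient yeast mutant serves as the test organism; compound-induced growth inhibition is calculated against vehicle-treated cells.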
Experiment [2] in a line: NCI Yeast Anticancer Drug Screen. Data for the mec2-1 strain (AID 157). The note with it: S. cerevisiae mec2-1 strain, at 50.0 µM, stronger effect = higher value. The method, boiled down:
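mec2-1 yeast strain, carrying an alteration in DNA damage repair or cell cycle control, was exposed to compounds; growth inhibition was measured relative to vehicle-treated controls.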

Experiment [3] is described as follows: NCI Yeast Anticancer Drug Screen. Data for the sgs1 mgt1 strain (AID 161).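 Also: 0% = growth of cultures given vehicle only.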 The note with it: S. cerevisiae sgs1 mgt1 strain, at 50.0 µM, stronger effect = higher value. An outline of the steps: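 This yeast growth screen uses a strain with defined DNA-repair lesions; compound-treated growth is compared with vehicle-treated growth.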
A short description of experiment [4]: NCI Yeast Anticancer Drug Screen. Data for the cln2 rad14 strain (AID 165).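 Also: 0% = growth equal to vehicle treated cultures.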 The note with it: S. cerevisiae cln2 rad14 strain, at 50.0 µM, stronger effect = higher value. The method, boiled down:
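Yeast carrying cln2 and rad14 alterations (cell cycle control and DNA damage repair) were exposed to compounds. Growth inhibition was measured against vehicle-treated controls.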

Experiment [5] can be described thus: NCI Yeast Anticancer Drug Screen. Data for the bub3 strain (AID 167). The note with it: S. cerevisiae bub3 mutant strain, at 50.0 µM, stronger effect = higher value. The method, boiled down:
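Inhibition values come from growth of compound-treated mutant yeast normalised to vehicle-treated controls.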

Experiment [6] in a line: NCI Yeast Anticancer Drug Screen. Data for the mlh1 rad18 strain (AID 175). To be noted: S. cerevisiae mlh1 rad18 strain growth inhibition; at 50.0 µM; stronger effect = higher value. An outline of the steps:
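Growth inhibition of the yeast strain was measured after compound exposure and expressed relative to vehicle-treated controls. The strain carries defined defects in DNA damage repair.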

This is part of a sample that, as a whole, favours compounds with a hit. Of some 79,000 tested, about 15% had one in any assay. A number with no mark means an inactive call. Calls of active or inactive are those of the source. Rule as the data show it: active = growth inhibition above about 70%; inactive = the rest. Where a SMILES comes first, the peptide text is derived from it. The star is where a group is joined. Cbz = O=C(OCc1ccccc1)*

Take `C=C1C2CCC3(CCC4C5(C)CCCC4(CN(CCO)C5)C3C2)C1O` (stereo not given): the growth inhibition in experiment [1] was -13.6%; in experiment [2] it was -39.9%; in experiment [3], -4.45%; in experiment [4], 12.8%; in experiment [5] it was -13.4%; in experiment [6] it was -1.15%.

As for `CCCCOC(=O)C1(C(=O)OCCCC)CC1`, the growth inhibition is 14.8% in experiment [1]; -7.6% in experiment [2]; 1.3% in experiment [3]; 1.6% in experiment [4]; -3.75% in experiment [5]; 3.55% in experiment [6].

Take `N#CCc1ccc(-c2ccccc2)cc1`: the growth inhibition was -2.75% in experiment [1]; 20.9% in experiment [2]; 3.3% in experiment [3]; -31.9% in experiment [4]; -19.6% in experiment [5]; 6.25% in experiment [6].

For the molecule `N#Cc1nc(C2CCC2)oc1N`, the growth inhibition in experiment [1] was 2.3%; in experiment [2], 5.85%; in experiment [3], -15.3%; in experiment [4], 18.6%; in experiment [5], 1.55%; in experiment [6], -41.5%.

With `CCCCC(=O)N1SC(NC(=O)OC)=Nc2ccccc21`, the growth inhibition is 61% in experiment [1]; 42.4% in experiment [2]; 61.8% in experiment [3]; 67.2% in experiment [4]; 92.4% (active) in experiment [5]; 76.2% (active) in experiment [6].

Take `O=S1(=O)C(c2ccccc2Cl)=C(O)C(O)=C1c1ccccc1Cl`: the growth inhibition in experiment [1] is -0.6%; in experiment [2], -35.4%; in experiment [3], 5.05%; in experiment [4], 6%; in experiment [5] it was -2.1%; in experiment [6] it was 11.2%.

For `N#Cc1ccc(NN=NCCCCCl)cc1`, the growth inhibition was 8.85% in experiment [1]; -8.3% in experiment [2]; 14.8% in experiment [3]; 3.05% in experiment [4]; -6.7% in experiment [5]; 2.6% in experiment [6].

With `CCCC(C)C(C)O` (stereo not given), the growth inhibition in experiment [1] is -21.4%; in experiment [2], -45.6%; in experiment [3], 0.15%; in experiment [4], -11.1%; in experiment [5] it was -24.1%; in experiment [6] it was -14.8%.

With `CCC1(CCBr)C(=O)NC(=Nc2ccccc2)NC1=O` (stereo not given), the growth inhibition in experiment [1] was 5.6%; in experiment [2] it was -5.8%; in experiment [3] it was 5.9%; in experiment [4], -41.1%; in experiment [5] it was 9.9%; in experiment [6] it was -14.3%.

For the molecule `OC(C(=S)N1CCOCC1)(c1ccccc1)c1ccccc1`, the growth inhibition in experiment [1] was 5.35%; in experiment [2] it was 17.6%; in experiment [3] it was -5%; in experiment [4], 25.8%; in experiment [5] it was 17.7%; in experiment [6] it was -12.2%.

Take `CCOC(=O)c1ccc(NC(=O)Nc2cc(C(F)(F)F)ccc2Cl)cc1`: the growth inhibition in experiment [1] was 89.2% (active); in experiment [2], 28.3%; in experiment [3], 92.9% (active); in experiment [4], 92.2% (active); in experiment [5] it was 86.7% (active); in experiment [6] it was 94% (active).

As to `N#C/C(=C\c1ccc(Cl)cc1)C(=O)N/N=C/c1ccc(Cl)cc1`, the growth inhibition was 24.6% in experiment [1]; 27.1% in experiment [2]; 33% in experiment [3]; 1.35% in experiment [4]; 5.75% in experiment [5]; 27.9% in experiment [6].

For the molecule `O=C(NP(=O)(O)NC(Cc1ccccc1)C(=O)O)OCc1ccccc1` (stereo not given), the growth inhibition is -7.45% in experiment [1]; -6.65% in experiment [2]; 4.1% in experiment [3]; -18.9% in experiment [4]; 1.8% in experiment [5]; -12.2% in experiment [6].

As to `Cc1c2c(cc3c1CCC1(C)C3CCC1C(C)/C=C/C(C)C(C)C)CC(O)CC2` (stereo not given), the growth inhibition was 6.65% in experiment [1]; 11.8% in experiment [2]; 2.6% in experiment [3]; -0.2% in experiment [4]; -3% in experiment [5]; 20.5% in experiment [6].

As to `C=C(C)COCc1ccc(C(C)(C)CC(C)(C)C)cc1`, the growth inhibition in experiment [1] was -14.6%; in experiment [2] it was -10.3%; in experiment [3], -9.85%; in experiment [4], -23.5%; in experiment [5] it was -15.4%; in experiment [6], 1.55%.

Turning to `O=C1CCC(c2ccccc2)(C2CCN(Cc3ccc(F)cc3)CC2)C(=O)N1` (stereo not given), the growth inhibition in experiment [1] was -8.55%; in experiment [2], 4.85%; in experiment [3] it was -5.85%; in experiment [4], -14.8%; in experiment [5] it was 3.45%; in experiment [6] it was 4.8%.

In the case of `CC(C)(C)NC(=O)NCCCCCCNC(=O)NC(C)(C)C`, the growth inhibition was -15.5% in experiment [1]; -13.9% in experiment [2]; -7.45% in experiment [3]; -27.9% in experiment [4]; 8.05% in experiment [5]; -7.9% in experiment [6].

With `CCOC(=O)CCC(NC(=O)C(CCC(=O)OCC)NC(=O)OCc1ccccc1)C(=O)O` (stereo not given) (tested in a mixture with another compound) (Cbz-Glu(OEt)-Glu(OEt)-OH; configuration not given here), the growth inhibition in experiment [1] was -43.5%; in experiment [2], 1.15%; in experiment [3] it was -11.2%; in experiment [4], -34.9%; in experiment [5], -52.9%; in experiment [6] it was 38.6%.

With `COC(=O)CCNC(=O)OCc1ccccc1`, the growth inhibition in experiment [1] was 14.6%; in experiment [2], 30%; in experiment [3], -16.7%; in experiment [4], 26.6%; in experiment [5], -49.6%; in experiment [6] it was -75%.

For the molecule `CC(=O)NCc1cc(C)c(CBr)cc1CBr`, the growth inhibition was -1.95% in experiment [1]; -10.8% in experiment [2]; -3.6% in experiment [3]; 7.2% in experiment [4]; 7.1% in experiment [5]; 10.1% in experiment [6].
